High-throughput results as filed in PubChem BioAssay.
IL1B secr inh – qHTS for Inhibitors of Inflammasome Signaling: IL-1-beta AlphaLISA Primary Screen; THP-1 LPS/ATP IL-1B secretion, AlphaLISA, 16 h; stronger effect = lower value; AID 743279, 2014; activity change, % at 57.5 µM; hit rate 4.7% among 360,000; in the data active = activity change below about -50%; inconclusive = mostly about -30% to -49%
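Secreted IL-1B measured by AlphaLISA bead assay after 16 h compound exposure of THP-1 cells; compounds (final up to 57.5 uM) added 1 h before LPS (250 ng/mL) and ATP (1.25 mM) stimulation; lower signal means less secretion.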
DT40 TDP1 CPT – qHTS for Inhibitors of human tyrosyl-DNA phosphodiesterase 1 (TDP1): qHTS in cells in presence of CPT; chicken DT40 Tdp1-/-;hTDP1 cells + 20 nM CPT, ATP luminescence, 48 h; Potency, µM (doses to about 46.2 µM), most hits filed as inhibitors; hit rate 12% among 420,000; note: nearly all actives have a fitted effect of over 55% in size
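Cell growth measured by CellTiter-Glo luminescence after a minimum 48 h, 37 C compound exposure with 20 nM CPT in Tdp1-knockout DT40 cells stably expressing hTDP1, seeded 400/well; qHTS titration format.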
HT1080-NT tox – qHTS for induction of synthetic lethality in tumor cells producing 2HG: qHTS for the HT-1080-NT fibrosarcoma cell line; Potency, µM (series often up to 46.1 µM), most hits filed as cytotoxic; HT-1080-NT fibrosarcoma viability, CellTiter-Glo ATP luminescence, 48 h; hit rate 1.6% among 360,000;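 note: NT is the 2HG producing partner of a matched IDH1 knockdown line; nearly all actives have a fitted effect of over 55% in size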
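Toxicity toward the 2HG-producing NT line was scored as %Activity, normalised to DMSO and no-cell wells, from CellTiter-Glo luminescence after 48 hours' treatment.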
12-LOX inh – Primary qHTS assay for inhibitors of human arachidonate 12S-lipoxygenase (ALOX12): Round 2. AID 1671190, 2021. Potency, µM (highest dose often 108 µM), actives largely listed as inhibitors. purified 12hLO, xylenol orange hydroperoxide absorbance. Polyunsaturated fatty acid lipoxygenase ALOX12 (Homo sapiens), P18054. hit rate 1.1% among 580,000
Target sequence (P18054 whole entry, looked up): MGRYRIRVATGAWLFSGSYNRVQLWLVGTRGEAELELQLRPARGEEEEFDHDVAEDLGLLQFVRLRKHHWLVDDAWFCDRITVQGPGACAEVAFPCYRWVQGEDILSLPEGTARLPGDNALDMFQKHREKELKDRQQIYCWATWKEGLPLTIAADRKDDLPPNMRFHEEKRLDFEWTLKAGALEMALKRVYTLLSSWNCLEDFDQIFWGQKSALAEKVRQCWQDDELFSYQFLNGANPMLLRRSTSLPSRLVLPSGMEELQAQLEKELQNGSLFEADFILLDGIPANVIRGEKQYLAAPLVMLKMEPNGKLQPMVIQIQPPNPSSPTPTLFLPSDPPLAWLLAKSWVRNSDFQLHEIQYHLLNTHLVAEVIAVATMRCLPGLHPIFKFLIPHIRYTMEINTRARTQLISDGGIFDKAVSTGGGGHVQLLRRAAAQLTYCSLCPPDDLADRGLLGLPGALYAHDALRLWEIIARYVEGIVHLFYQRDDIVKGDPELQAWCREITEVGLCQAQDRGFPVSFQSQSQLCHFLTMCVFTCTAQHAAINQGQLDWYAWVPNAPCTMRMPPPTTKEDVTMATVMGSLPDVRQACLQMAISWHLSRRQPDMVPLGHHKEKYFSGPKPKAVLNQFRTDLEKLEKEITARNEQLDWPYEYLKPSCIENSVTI
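Purified human 12hLO at 150 nM in 25 mM Hepes, 0.01% Triton X-100, pH 7.0, preincubated 15 min at room temperature with compound. Reaction started with 40 uM arachidonic acid, 30 min at room temperature. Hydroperoxide measured by Fe-xylenol orange, 573/405 nm absorbance ratio.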
TDP1 cell noCPT – qHTS for Inhibitors of human tyrosyl-DNA phosphodiesterase 1 (TDP1): qHTS in cells in absence of CPT | DT40 Tdp1-/- hTDP1 cells, no CPT, ATP luminescence, 48 h | Potency, µM (top dose mostly 46.2 µM), most hits filed as inhibitors | hit rate 15% among 420,000 | AID 686978, 2013; note: nearly all actives have a fitted effect of over 55% in size
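Compound effects on proliferation are scored in DT40 Tdp1-/-;hTDP1 cells in the absence of CPT. ATP levels (CellTiter-Glo luminescence) are recorded after a ≥48 hr, 37 °C incubation.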
HT1080 IDH1KD tx – qHTS for induction of synthetic lethality in tumor cells producing 2HG: qHTS for the HT-1080-IDH1KD cell line | AID 686971, 2013 | Potency, µM (doses to about 46.1 µM), hits mostly cytotoxic | hit rate 2% among 360,000 | HT-1080 IDH1 knockdown viability, ATP luminescence, 48 h
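In this qHTS, HT-1080 cells depleted of IDH1 are exposed for 48 h at 37 °C to compound titrations. Toxicity is scored from CellTiter-Glo luminescence, with DMSO as full viability and medium alone as none.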
Numbers stand for hits; 0 = inactive; ? = inconclusive; - = no result shown; [ ] = dose if it differs, or a comment. The entries come from a sample that favours hits as a whole. Unless noted, calls come from the whole dose curve; as a rule, active = well fitted curve in the direction sought with a large enough effect; inconclusive = small, poorly fitted or top-dose-only effect, or another doubt; inactive = no such curve, though single readings can be large; an effect the other way counts as inactive or inconclusive.

SMILES | IL1B secr inh | DT40 TDP1 CPT | HT1080-NT tox | 12-LOX inh | TDP1 cell noCPT | HT1080 IDH1KD tx
Cn1c(O)c(C(=Nc2ccccc2)SCc2ccc(Cl)cc2)c(=O)n(C)c1=O | 0 | 4.6µM | ? | 16µM | 3.3µM | ?
O=C1Nc2ccccc2CC12CN(Cc1ccncc1)C2 | - | - | - | 0[12.5 µM] | - | -
COc1ccc2c(c1)C1(CCN(S(=O)(=O)c3ccc(C)cc3)C1)C(=O)N2C (configuration not stated) | - | - | - | 0 | - | -
O=C(O)c1cc(Cl)c(O)c(Cl)c1 | - | - | - | 0 | - | -
CCCOc1ccc(C2SCC(=O)Nc3c2c(C)nn3-c2cccc(C)c2)cc1OC (configuration not stated) | - | 16µM | - | ? | 21µM | -
O=C(COc1ccc2ccccc2c1)N1CCN(CC2CC3C=CC2C3)CC1 (configuration not stated) | 0 | 18.4µM | 0 | ? | 18.4µM | 0
CC(C)(C)NS(=O)(=O)c1cccc(S(=O)(=O)c2cccc(S(=O)(=O)NC(C)(C)C)c2)c1 | 0 | 23µM | ? | - | ? | ?
COC(=O)C1=C(c2cccc(OCc3ccccc3)c2)C[C@@H]2CC[C@H]1N2C(=O)NCc1ccc(F)cc1 | 0 | ? | 0 | 0 | ? | 0
CCCOc1cccc(CCN)c1 | - | - | - | 0 | - | -
CCCNC(=O)OC[C@H]1C[C@@H]2CCN1C[C@@H]2c1cc(-c2ccccc2)nn1C | - | - | - | 0 | - | -
COc1cc(CNCCc2c[nH]c3ccccc23)cc(OC)c1OC | ? | ? | 0 | 0 | ? | 0
O=[N+]([O-])c1ccc(NC2CCCCC2)c2ccncc12 | - | - | - | 0 | - | -
CCCCCNc1c(C(=O)OCC)c(=O)[nH]c2ccccc12 | 0 | ? | 0 | 0 | 13µM | 0
COc1ccc(-c2nc(CN3C(=O)CN=C(c4ccccc4)c4ccccc43)c(C)o2)cc1 | - | ? | - | 0 | 18µM | -
Cn1nc(-c2ccccc2)cc1[C@H]1CN2CC[C@H]1C[C@@H]2CNC(=O)N1CCOCC1 | - | - | - | 0 | - | -
O=C(Cc1cccc(F)c1)N1CCC2(CC1)NCc1ccccc1-n1ccnc12 | - | - | - | 0 | - | -
COc1cccc(NC(=O)CN2CC(c3ccccc3)CC2=O)c1 (configuration not stated) | 0 | 0 | 0 | 0 | 0 | 0
CCN1CCN(c2ccc(N)cc2C)CC1 | 0 | 12µM | 0 | 0 | 13µM | 0
Cc1ccccc1OCCNc1ccc([N+](=O)[O-])c2cccnc12 | - | - | - | 0 | - | -
O=C(NC[C@H]1C[C@@H]2CCN1C[C@@H]2CN1CCSCC1)c1ccccc1 | - | - | - | 0 | - | -
CCOc1ccc(CCNC(=O)c2cc3c(-c4ccc(OC)c(OC)c4)nn(C)c3s2)cc1OCC | - | 4.1µM | - | ? | 3.7µM | -
O=C1CNC(c2ccccc2Cl)c2cc(Br)ccc2N1 (configuration not stated) | 0 | 0 | 0 | ? | 8.2µM | 0
CN1Cc2ccccc2-n2ccnc2C12CCN(C(=O)Cc1cccc(F)c1)CC2 | - | - | - | 0 | - | -
CC(Cc1ccccc1Sc1ccccc1O)N(C)C (configuration not stated) | 0 | ? | ? | 0 | 12µM | ?
O=C1/C(=C\c2ccc(F)cc2)N2CCC1CC2 | - | - | - | 0 | - | -
SMILES | IL1B secr inh | DT40 TDP1 CPT | HT1080-NT tox | 12-LOX inh | TDP1 cell noCPT | HT1080 IDH1KD tx
COc1ccccc1C(=O)N1[C@H]2CC[C@@H]1c1cnc(-c3ccc(F)cc3)nc1C2 | - | - | - | 0 | - | -
COc1ccccc1C(=O)N1CCC2(CC1)c1nccn1-c1ccccc1CN2CC(C)C | - | - | - | 0 | - | -
CCN1[C@H](C(=O)OC)[C@@H](CO)[C@@H]2Cn3c(ccc(Br)c3=O)[C@@H]21 | - | - | - | 0 | - | -
COCC(=O)NC[C@H]1C[C@@H]2CCN1C[C@@H]2CN1CCCC1 | - | - | - | 0 | - | -
Cc1cc(N2CCNC[C@@H]2C)ccc1N1CCN[C@@H](C)C1 | - | - | - | 45µM | - | -
COc1cc(CNCCc2c[nH]c3ccccc23)cc(OC)c1 | -79.6 | ? | ? | ? | 23.1µM | ?
CC(C)n1c(/C=C/[C@@H](O)C[C@@H](O)CC(=O)O)c(-c2ccc(F)cc2)c2ccccc21 | 0 | 15µM | 1.5µM | 0 | 9.2µM | 1.5µM
Cc1ccccc1-c1ccc2n(c1=O)C[C@H]1C[C@@H]2CN(C(=O)Nc2cccc(F)c2)C1 | - | - | - | 0 | - | -
O=C(c1ccc(F)cc1)N1C[C@@H]2C[C@H](C1)c1c(/C=C/c3ccc(Cl)cc3)ccc(=O)n1C2 | - | - | - | 0 | - | -
CC(=O)N1c2ccc(S(=O)(=O)N3CCCC(C(=O)Nc4cc(C)cc(C)c4)C3)cc2CC1C (configuration not stated) | 0 | ? | 0 | 0 | ? | 0
COc1ccc(N2C(=O)/C(=C/c3ccc(OC)c(OC)c3)C(=O)NC2=S)cc1 | 0 | 0 | 0 | 50µM | 0 | 0
COC(=O)C1=C(c2ccc(OCc3ccccc3)cc2)C[C@@H]2CC[C@H]1N2C(=O)NCc1ccc(F)cc1 | ? | 14.6µM | 0 | 0 | 23.1µM | ?
O=Cc1c(C(=O)O)n(Cc2ccc(Cl)cc2)c2ccccc12 | 0 | 0 | 0 | 11.2µM | 0 | 0
COC(=O)C1=C(c2ccc(OCc3ccccc3)cc2)C[C@@H]2CC[C@H]1N2C(=O)NCc1ccccc1C(F)(F)F | 0 | 16.4µM | 0 | ? | 11.6µM | 0
CC/C(=N\N1CCCCCC1)c1c(O)n(-c2ccccc2C)c(=O)[nH]c1=O | 0 | 21µM | 0 | 0 | 15µM | 0
O=C(COc1ccc2ccccc2c1)N1CCN(C2CCN(Cc3ccccc3)CC2)CC1 | 0 | 16.4µM | 0 | 0 | ? | 0
COc1ccc(-c2ccc(OC)c(OC)c2OC)cc1 | 0 | 15µM | ? | 0 | 5.2µM | ?
C=C1C(=O)OC2CC3(C)OC3CCC(C)=CC(OC(C)=O)C12 (configuration not stated) | -100 | 2.3µM | 0 | 0 | 2.6µM | 15µM
O=C1NC(=S)NC(=O)C1=Cc1ccc(Br)s1 | -100 | 10µM | ? | 16µM | 9.2µM | ?
CCOC(=O)Cn1cc(/C=N/NC(=O)CC#N)c2ccccc21 | -55 | 0 | ? | 0 | 0 | 0
Cn1nc(-c2cccs2)cc1[C@H]1CN2CC[C@H]1C[C@@H]2CN | - | - | - | 0 | - | -
